Measurements from PMC4336329 (PLoS ONE, 2015).
Among all 310,000 compounds or so, about 14,000 (4.5%) showed an effect of 50% or more. Effects have a minus sign here. Shown is part of a subset that was picked to be rich in strong results.

biological target: human ether-à-go-go-related gene (hERG) potassium channel (human, UniProt Q12809); experiment: primary screen, population patch clamp on CHO cells stably expressing hERG; higher = less effect of the substance
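Also: peak tail current of the secondary pulse compared with the same well before compound.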

Chain of human ether-à-go-go-related gene (hERG) potassium channel (Q12809 whole entry, looked up): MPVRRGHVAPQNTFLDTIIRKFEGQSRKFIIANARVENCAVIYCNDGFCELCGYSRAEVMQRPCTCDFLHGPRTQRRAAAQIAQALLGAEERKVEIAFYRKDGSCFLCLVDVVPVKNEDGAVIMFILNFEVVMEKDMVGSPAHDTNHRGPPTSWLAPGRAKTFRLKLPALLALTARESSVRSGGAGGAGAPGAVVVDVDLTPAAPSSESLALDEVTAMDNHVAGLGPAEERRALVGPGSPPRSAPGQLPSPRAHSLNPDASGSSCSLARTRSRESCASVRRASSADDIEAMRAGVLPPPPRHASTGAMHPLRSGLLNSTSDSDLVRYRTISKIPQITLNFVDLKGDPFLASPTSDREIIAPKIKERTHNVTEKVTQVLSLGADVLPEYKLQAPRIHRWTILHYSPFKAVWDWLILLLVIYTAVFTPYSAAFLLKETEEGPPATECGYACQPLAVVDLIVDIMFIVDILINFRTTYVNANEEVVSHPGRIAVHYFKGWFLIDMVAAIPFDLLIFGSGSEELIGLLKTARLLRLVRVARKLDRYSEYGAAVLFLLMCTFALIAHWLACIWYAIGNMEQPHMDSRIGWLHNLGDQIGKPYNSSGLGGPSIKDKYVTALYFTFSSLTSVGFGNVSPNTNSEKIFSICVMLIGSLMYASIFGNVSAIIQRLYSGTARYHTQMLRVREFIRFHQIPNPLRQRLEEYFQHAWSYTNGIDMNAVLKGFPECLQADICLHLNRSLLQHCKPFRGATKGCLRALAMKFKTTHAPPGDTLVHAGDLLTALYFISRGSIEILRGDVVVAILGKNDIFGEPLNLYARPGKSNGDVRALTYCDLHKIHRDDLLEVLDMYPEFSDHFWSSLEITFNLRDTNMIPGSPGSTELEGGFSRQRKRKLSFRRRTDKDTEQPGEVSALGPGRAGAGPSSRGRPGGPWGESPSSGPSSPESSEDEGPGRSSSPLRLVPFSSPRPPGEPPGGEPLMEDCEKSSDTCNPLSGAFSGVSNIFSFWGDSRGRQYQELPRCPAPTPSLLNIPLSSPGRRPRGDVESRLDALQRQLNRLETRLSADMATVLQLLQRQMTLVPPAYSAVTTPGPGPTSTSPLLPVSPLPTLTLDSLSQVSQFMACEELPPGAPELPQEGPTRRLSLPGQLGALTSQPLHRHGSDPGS

| Structure (SMILES) | hERG current change (%, negative = inhibition) at 10uM |
| --- | --- |
| C=CCn1c(SCC(=O)OCC)nc2cc(C(=O)NCc3ccco3)ccc2c1=O | -17.6% |
| CCc1c(C)nc2c(OC)cccc2c1Cl | -2.25% |
| CCn1c(C(=O)N2CCC(C(=O)NCc3ccc(OC)cc3)CC2)cc2sccc21 | -41.9% |
| COC(=O)c1[nH]c2ccccc2c1NC(=O)CN1CCN(c2cccc(Cl)c2)CC1 | 6.84% |
| COc1ccc(/C=C/CN2CCCC(C(=O)c3ccc(OC)c(F)c3)C2)cc1 (stereo not shown) | -94.5% |
| O=C(c1cc(COc2ccc(F)cc2F)on1)N1CCN(C(=O)c2ccco2)CC1 | -57.3% |
| Cc1nnsc1Sc1ccccc1C(=O)O | 8.3% |
| Cc1nc2ncnn2c(C)c1CCC(=O)N1CCc2ccccc2C1 | -63.4% |
| CCc1ccc(N(C(=O)Cc2cccs2)C(C(=O)NC2CCCCC2)c2cn(C)nc2C)cc1 (stereo not shown) | -21.4% |
| CCOC(=O)c1c(NC(=O)CSc2nccn2C)sc(C(=O)NC)c1C | -11.5% |
| CCOC(=O)N1CCN(S(=O)(=O)c2ccc(Br)s2)CC1 | -9.22% |
| Cc1cccc2c1-c1sc(C(=O)N3CCc4ccccc4C3)cc1CO2 | -2.75% |
| CCN(CC(=O)Nc1ccccc1C(F)(F)F)C(=O)/C=C/c1ccc(Cl)c([N+](=O)[O-])c1 | 10.1% |
| COc1ccc(C(CC(=O)N2CCN(c3ccccc3)CC2)c2c(OC)cc(OC)c3ccc(=O)oc23)cc1 (stereo not shown) | 1.88% |
| COc1ccc(C=NCCC2(O)CC(C)N(C)CC2C)cc1 (stereo not shown) | 8.31% |
| CCCC(NCC(O)COc1ccc(-c2ccccc2)cc1)c1ccccc1 (stereo not shown) | 10.3% |
| COc1cc2nc(CN3CCN(C(c4ccccc4)c4ccccc4)CC3)[nH]c(=O)c2cc1OC | 1.59% |
| Cl.O=C(c1ccc(Cl)c(S(=O)(=O)N2CCCCCC2)c1)N1CCN(CCO)CC1 | -34.4% |
| CCOC(=O)C1(O)CC(C)=NN1C(=O)c1cccc(Br)c1 (stereo not shown) | 25.9% |
| CCCN1CCC(=O)N([C@H](CO)Cc2ccccc2)CC1 | 0.476% |
| O=C(CNCc1ccco1)Nc1cc(S(=O)(=O)N2CCOCC2)ccc1N1CCCC1 | -14.4% |
| CCn1c(=O)cc(OCC(=O)NCCCN2CCN(c3cccc(Cl)c3)CC2)c2ccccc21 | -61.1% |

| Structure (SMILES) | hERG current change (%, negative = inhibition) at 10uM |
| --- | --- |
| Cc1cccc(CCN2C(N(C)C)=NC[C@@H]2CC(C)C)c1 | -18.1% |
| Cc1ccc(C)c(C(=O)NC(C)c2ccc(-n3ccnc3)cc2)c1 (stereo not shown) | -62.4% |
| O=C(Cn1nnc(-c2ccccc2Cl)n1)N/N=C/c1ccc(-c2cccc(Cl)c2)o1 | 2.26% |
| CN(c1cccc2cccnc12)S(=O)(=O)c1ccccc1 | -8.43% |
| CCN(CC)C(=O)/C(=C\c1cccc([N+](=O)[O-])c1)NC(=O)c1ccco1 | -24% |
| CCCn1c(N)nc2ccccc21 | 8.05% |
| CCn1nc(C)cc1C(=O)N1CCCC(N2CCN(c3cccc(Cl)c3)CC2)C1 (stereo not shown) | -35% |
| Cc1sc2ncnc(N3CCN(Cc4ccccc4)CC3)c2c1-c1ccccc1 | -34.8% |
| CN1CCN(CCNC(=O)Nc2ccc([N+](=O)[O-])cc2)CC1 | -25.7% |
| COc1cc(OC)cc(-c2c(-c3cccs3)c3cc(-c4cnc(OC)nc4)ccc3n2C)c1 | 1.57% |
| O=C(CCCNC(=O)/C(=C\c1ccccc1F)NC(=O)c1ccccc1)OCc1ccccc1 | -9.13% |
| O=C(N/N=C/c1ccc[nH]1)c1ccc(COc2cccc3cccnc23)cc1 | -58.3% |
| CN(C)CCCN(C(=O)c1ccc2c(c1)CCCC2)c1nc2ccc(Cl)cc2s1.Cl | -43.8% |
| O=C(CSc1nnc(-c2ccncc2)s1)Nc1ccccc1 | 3.19% |
| O=C(c1ccc(Br)o1)N1CCN(CCc2ccncc2)CC1 | -69.8% |
| COc1ccccc1Nc1nc(N)nc(CSC(=S)N2CCN(c3ccccc3)CC2)n1 | 6.86% |
| Cc1ccc2nc(C)c3c(c2c1)N(c1ccccc1)CC3 | -74.6% |
| COc1ccc(S(=O)(=O)N2CCN(Cc3ccccc3)CC2)cc1 | -19.5% |
| C=CCN(c1ccc(C(=O)NCCCn2ccnc2)cc1)S(C)(=O)=O | 12.3% |
| CCCN1CCN(c2ccc([N+](=O)[O-])cc2C#N)CC1 | -72% |
| CC(NC(=O)c1cccc(Br)c1)c1ccccc1 (stereo not shown) | -2.43% |
